Experimental findings from PubChem BioAssay (NCATS) are described below.

SMILES strings stand for the structures. Inconclusive results are not listed. Activity calls are given as the source filed them. Calls follow the shape of the dose curve; as a rule, active = well fitted curve in either direction with a large enough effect (not every such curve was filed as active); inconclusive = small, poorly fitted or top-dose-only effect, or another doubt; inactive = flat fitted curve, though single readings scatter.
% is scaled to controls: 0 for no effect and ±100 for the full control effect.

A short description of this experiment: Stat Signaling Pathway (AID 446).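 Also: ME-180 cervical cancer cells given 40 pM IL-6 alongside compound; SIE-controlled beta-lactamase reporter measured as 460/530 nm FRET emission ratio.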 The note with it: ME-180 SIE beta-lactamase reporter, IL-6 stimulated, 5 h; at 17.2 µM (top of the series) unless noted. Put shortly: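 Screening format detects activators and inhibitors alike: ME-180 SIE-bla cells stimulated at 40 pM IL-6 for 5 hrs with compound, then dual-emission beta-lactamase read at 405 nm excitation.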
As for `Nc1nnnn1/N=C/c1ccccn1`, the activity, negative = inhibition is -2.26% (inactive).

In the case of `COc1ccc(C(=O)Nc2ccccc2N2CCOCC2)cc1Br`, the activity, negative = inhibition was -8.26% (inactive).

As to `COCc1[nH]nc2c1C(c1ccccc1OC)C(C#N)=C(N)O2` (stereo not drawn), the activity, negative = inhibition is -17.1% (inactive).

For `CCCC1Cc2c(sc3ncnc(N)c23)CO1` (stereo not drawn), the activity, negative = inhibition was -9.41% (inactive).

For `COc1ccc(C2C=C(c3ccc(Cl)cc3)Nc3nc(NC(C)=O)nn32)cc1` (stereo not drawn), the activity, negative = inhibition is -9.52% (inactive).

`O=C(O)CC(C(=O)OCCOc1ccccc1)N1CCOCC1` (stereo not drawn): the activity, negative = inhibition is -1.47% (inactive).

With `COc1ccc(N2C(=O)CC(N(Cc3ccc(S(N)(=O)=O)cc3)C(C)=O)C2=O)cc1` (stereo not drawn), the activity, negative = inhibition is 2.66% (inactive).

Regarding `CCCOC(=O)CSC1=C(C#N)C(c2ccccc2OC)C(C#N)C(=O)N1` (stereo not drawn), the activity, negative = inhibition was -22.7% (inactive).

As to `CCCC1C2C(=O)N(c3ccccc3OC)C(=O)C2ON1c1ccccc1` (stereo not drawn), the activity, negative = inhibition was 0.927% (inactive).

Regarding `C=CCc1cccc(/C=N/n2cnnc2)c1O`, the activity, negative = inhibition is 7.8% (inactive).

On to `C=CCN=C(NC#N)SCCc1ccccc1`, for which the activity, negative = inhibition was 5.61% (inactive).

With `CC1CCCCN1C(=O)C12CCC(C)(/C(=N/O)C1)C2(C)C` (stereo not drawn), the activity, negative = inhibition was 7.2% (inactive).

As to `COc1ccc(-c2c3c([nH]c(=S)c2C#N)CCC3)cc1`, the activity, negative = inhibition was -7.04% (inactive).

As for `CCc1cccc(CC)c1N(COC)C(=O)Cn1nnc2ccccc21`, the activity, negative = inhibition is -3.83% (inactive).

With `C=CCNc1nc(C)nc(OC)n1`, the activity, negative = inhibition was 4.41% (inactive).

Take `COc1ccc(C(=O)c2oc3nc(C)cc(C)c3c2N)cc1`: the activity, negative = inhibition is -8.18% (inactive).

On to `O=CN1CCN(C(=O)CN2C(=O)c3ccccc3C2=O)CC1`, for which the activity, negative = inhibition was 6.47% (inactive).

With `O=CNC(=O)c1ccccc1C(=O)O`, the activity, negative = inhibition was 20.3% (inactive).
